{"source": "paper PMC12820563", "about": "“FoxP3 forms a head-to-head dimer in vivo and stabilizes its multimerization on adjacent microsatellites”", "note": "Over roughly 16,000 sequences, “rpm ratio (pull-down/input)” has its median near 0.5; the highest 2% begin near 5.5. The sample holds the highest values, similar sequences and a random draw of the others, so the mix is not that of the screen.", "data": [{"molecular_target": "T1, MBP-FoxP3dN (Mus musculus, UniProt Q99JB6 188-423)", "T1 sequence": "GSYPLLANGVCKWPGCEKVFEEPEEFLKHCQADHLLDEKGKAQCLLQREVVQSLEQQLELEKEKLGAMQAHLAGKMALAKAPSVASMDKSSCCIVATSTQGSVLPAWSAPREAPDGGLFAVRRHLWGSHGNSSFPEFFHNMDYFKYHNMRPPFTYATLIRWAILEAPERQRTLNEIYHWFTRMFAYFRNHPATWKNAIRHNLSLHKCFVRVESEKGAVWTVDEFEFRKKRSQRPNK", "experiment": "PD-seq (MBP pull-down with sequencing); 20 mM Tris-HCl pH 7.5, 100 mM NaCl, 1.5 mM MgCl2, 0.4 uM protein, 0.1 uM dsDNA library, 30 min, room temperature, amylose pull-down; high values mean tight binding", "details": "protein: recombinant; tags: His6-MBP; chain copies: 2; dsDNA, one strand shown", "how_it_was_run": "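A degenerate double-stranded DNA library, filled in with Klenow, was added at 0.1 µM to 0.4 µM His6-MBP-tagged mouse FoxP3 or FoxP1 fragment lacking the N-terminus, expressed in E. coli. Incubation lasted 30 min at room temperature in Tris pH 7.5 buffer with NaCl and MgCl2, after which complexes were collected on amylose resin, washed three times, digested with proteinase K to free the DNA, barcoded by PCR and sequenced by Illumina. Binding is the pooled-replicate reads-per-million enrichment of pull-down over input.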", "values": [{"sequence": "GATGATTGTTCTCCCAGCTGATGAATTCACCTTATCGAGTAAACAAATTTTCCTAATCTTTCTGTTCAAGCGCCATCTAC", "binding signal": "0.363 RPM ratio (pull-down/input)"}, {"sequence": "GATGATTGTTCTCCCAGCTGATGAATTCGTCGTCTCGAGTAAACAAATTTTCCTAATCTTTCTGTTCAAGCGCCATCTAC", "binding signal": "1.31 RPM ratio (pull-down/input)"}, {"sequence": "GATGATTGTTCTCCCAGCTGATGAATTGGTATGGTCGAGTAAACAAATTTTCCTAATCTTTCTGTTCAAGCGCCATCTAC", "binding signal": "1.45 RPM ratio (pull-down/input)"}, {"sequence": "GATGATTGTTCTCCCAGCTGATGAATTATGTTGTTCGAGTAAACAAATTTTCCTAATCTTTCTGTTCAAGCGCCATCTAC", "binding signal": "7.62 RPM ratio (pull-down/input)"}, {"sequence": "GATGATTGTTCTCCCAGCTGATGAATTATGATGATCGAGTAAACAAATTTTCCTAATCTTTCTGTTCAAGCGCCATCTAC", "binding signal": "1.63 RPM ratio (pull-down/input)"}, {"sequence": "GATGATTGTTCTCCCAGCTGATGAATTATGTTCATCGAGTAAACAAATTTTCCTAATCTTTCTGTTCAAGCGCCATCTAC", "binding signal": "1.09 RPM ratio (pull-down/input)"}, {"sequence": "GATGATTGTTCTCCCAGCTGATGAATTATGTCTTTCGAGTAAACAAATTTTCCTAATCTTTCTGTTCAAGCGCCATCTAC", "binding signal": "1.78 RPM ratio (pull-down/input)"}, {"sequence": "GATGATTGTTCTCCCAGCTGATGAATTGGGTGTTTCGAGTAAACAAATTTTCCTAATCTTTCTGTTCAAGCGCCATCTAC", "binding signal": "1.38 RPM ratio (pull-down/input)"}, {"sequence": "GATGATTGTTCTCCCAGCTGATGAATTCATGCATTCGAGTAAACAAATTTTCCTAATCTTTCTGTTCAAGCGCCATCTAC", "binding signal": "5.77 RPM ratio (pull-down/input)"}, {"sequence": "GATGATTGTTCTCCCAGCTGATGAATTTCAACGGTCGAGTAAACAAATTTTCCTAATCTTTCTGTTCAAGCGCCATCTAC", "binding signal": "0.241 RPM ratio (pull-down/input)"}, {"sequence": "GATGATTGTTCTCCCAGCTGATGAATTTCGGCATTCGAGTAAACAAATTTTCCTAATCTTTCTGTTCAAGCGCCATCTAC", "binding signal": "5.76 RPM ratio (pull-down/input)"}, {"sequence": "GATGATTGTTCTCCCAGCTGATGAATTGTCCGAATCGAGTAAACAAATTTTCCTAATCTTTCTGTTCAAGCGCCATCTAC", "binding signal": "0.272 RPM ratio (pull-down/input)"}, {"sequence": "GATGATTGTTCTCCCAGCTGATGAATTATCTTGGTCGAGTAAACAAATTTTCCTAATCTTTCTGTTCAAGCGCCATCTAC", "binding signal": "0.323 RPM ratio (pull-down/input)"}, {"sequence": "GATGATTGTTCTCCCAGCTGATGAATTATGTTGATCGAGTAAACAAATTTTCCTAATCTTTCTGTTCAAGCGCCATCTAC", "binding signal": "7.26 RPM ratio (pull-down/input)"}, {"sequence": "GATGATTGTTCTCCCAGCTGATGAATTATGTTGGTCGAGTAAACAAATTTTCCTAATCTTTCTGTTCAAGCGCCATCTAC", "binding signal": "6.57 RPM ratio (pull-down/input)"}, {"sequence": "GATGATTGTTCTCCCAGCTGATGAATTATGTGTTTCGAGTAAACAAATTTTCCTAATCTTTCTGTTCAAGCGCCATCTAC", "binding signal": "4.42 RPM ratio (pull-down/input)"}, {"sequence": "GATGATTGTTCTCCCAGCTGATGAATTGTTTATCTCGAGTAAACAAATTTTCCTAATCTTTCTGTTCAAGCGCCATCTAC", "binding signal": "6.57 RPM ratio (pull-down/input)"}, {"sequence": "GATGATTGTTCTCCCAGCTGATGAATTTCATCTGTCGAGTAAACAAATTTTCCTAATCTTTCTGTTCAAGCGCCATCTAC", "binding signal": "0.411 RPM ratio (pull-down/input)"}, {"sequence": "GATGATTGTTCTCCCAGCTGATGAATTCCGATTGTCGAGTAAACAAATTTTCCTAATCTTTCTGTTCAAGCGCCATCTAC", "binding signal": "1.93 RPM ratio (pull-down/input)"}, {"sequence": "GATGATTGTTCTCCCAGCTGATGAATTCGCCCACTCGAGTAAACAAATTTTCCTAATCTTTCTGTTCAAGCGCCATCTAC", "binding signal": "0.406 RPM ratio (pull-down/input)"}, {"sequence": "GATGATTGTTCTCCCAGCTGATGAATTTTGCGATTCGAGTAAACAAATTTTCCTAATCTTTCTGTTCAAGCGCCATCTAC", "binding signal": "2.4 RPM ratio (pull-down/input)"}, {"sequence": "GATGATTGTTCTCCCAGCTGATGAATTTGTTCTCTCGAGTAAACAAATTTTCCTAATCTTTCTGTTCAAGCGCCATCTAC", "binding signal": "2.14 RPM ratio (pull-down/input)"}, {"sequence": "GATGATTGTTCTCCCAGCTGATGAATTATGTCTGTCGAGTAAACAAATTTTCCTAATCTTTCTGTTCAAGCGCCATCTAC", "binding signal": "1.14 RPM ratio (pull-down/input)"}, {"sequence": "GATGATTGTTCTCCCAGCTGATGAATTTGGCATCTCGAGTAAACAAATTTTCCTAATCTTTCTGTTCAAGCGCCATCTAC", "binding signal": "6.36 RPM ratio (pull-down/input)"}, {"sequence": "GATGATTGTTCTCCCAGCTGATGAATTCTTGTGTTCGAGTAAACAAATTTTCCTAATCTTTCTGTTCAAGCGCCATCTAC", "binding signal": "0.821 RPM ratio (pull-down/input)"}, {"sequence": "GATGATTGTTCTCCCAGCTGATGAATTGGGGGCATCGAGTAAACAAATTTTCCTAATCTTTCTGTTCAAGCGCCATCTAC", "binding signal": "0.87 RPM ratio (pull-down/input)"}, {"sequence": "GATGATTGTTCTCCCAGCTGATGAATTACCACTGTCGAGTAAACAAATTTTCCTAATCTTTCTGTTCAAGCGCCATCTAC", "binding signal": "0.41 RPM ratio (pull-down/input)"}, {"sequence": "GATGATTGTTCTCCCAGCTGATGAATTCCAGTAATCGAGTAAACAAATTTTCCTAATCTTTCTGTTCAAGCGCCATCTAC", "binding signal": "0.477 RPM ratio (pull-down/input)"}, {"sequence": "GATGATTGTTCTCCCAGCTGATGAATTTTGAGCATCGAGTAAACAAATTTTCCTAATCTTTCTGTTCAAGCGCCATCTAC", "binding signal": "0.906 RPM ratio (pull-down/input)"}, {"sequence": "GATGATTGTTCTCCCAGCTGATGAATTCTTTTGGTCGAGTAAACAAATTTTCCTAATCTTTCTGTTCAAGCGCCATCTAC", "binding signal": "0.31 RPM ratio (pull-down/input)"}, {"sequence": "GATGATTGTTCTCCCAGCTGATGAATTTTTTGAGTCGAGTAAACAAATTTTCCTAATCTTTCTGTTCAAGCGCCATCTAC", "binding signal": "0.237 RPM ratio (pull-down/input)"}, {"sequence": "GATGATTGTTCTCCCAGCTGATGAATTTTTCAACTCGAGTAAACAAATTTTCCTAATCTTTCTGTTCAAGCGCCATCTAC", "binding signal": "0.287 RPM ratio (pull-down/input)"}, {"sequence": "GATGATTGTTCTCCCAGCTGATGAATTCCACCTATCGAGTAAACAAATTTTCCTAATCTTTCTGTTCAAGCGCCATCTAC", "binding signal": "0.432 RPM ratio (pull-down/input)"}, {"sequence": "GATGATTGTTCTCCCAGCTGATGAATTCGTATATTCGAGTAAACAAATTTTCCTAATCTTTCTGTTCAAGCGCCATCTAC", "binding signal": "2.61 RPM ratio (pull-down/input)"}, {"sequence": "GATGATTGTTCTCCCAGCTGATGAATTAGCTAAGTCGAGTAAACAAATTTTCCTAATCTTTCTGTTCAAGCGCCATCTAC", "binding signal": "0.231 RPM ratio (pull-down/input)"}, {"sequence": "GATGATTGTTCTCCCAGCTGATGAATTCCGCCTCTCGAGTAAACAAATTTTCCTAATCTTTCTGTTCAAGCGCCATCTAC", "binding signal": "6.3 RPM ratio (pull-down/input)"}, {"sequence": "GATGATTGTTCTCCCAGCTGATGAATTCCGCAGATCGAGTAAACAAATTTTCCTAATCTTTCTGTTCAAGCGCCATCTAC", "binding signal": "0.352 RPM ratio (pull-down/input)"}, {"sequence": "GATGATTGTTCTCCCAGCTGATGAATTAGAGCCCTCGAGTAAACAAATTTTCCTAATCTTTCTGTTCAAGCGCCATCTAC", "binding signal": "0.358 RPM ratio (pull-down/input)"}, {"sequence": "GATGATTGTTCTCCCAGCTGATGAATTTTATTTCTCGAGTAAACAAATTTTCCTAATCTTTCTGTTCAAGCGCCATCTAC", "binding signal": "1.53 RPM ratio (pull-down/input)"}, {"sequence": "GATGATTGTTCTCCCAGCTGATGAATTCCTACGGTCGAGTAAACAAATTTTCCTAATCTTTCTGTTCAAGCGCCATCTAC", "binding signal": "0.213 RPM ratio (pull-down/input)"}]}]}
